Compound activity as filed in PubChem BioAssay.
Shown are actives, neighbours in structure and some others; about 3.8% of the full set was active somewhere.
PAFAH1B2 inh: blocks human PAF acetylhydrolase 1b catalytic subunit 2. recombinant PAFAH1B2, FP-rhodamine activity probe, fluorescence polarization. P68402. inhibition, % at 3.39 µM. 340,000 compounds, 1.2% hits;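 active = inhibition above the mean of all tested compounds plus 3 SD, cut at about 24% in these data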;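 also: 0% = enzyme with DMSO and 100% = wells lacking PAFAH1B2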
Target sequence (P68402 whole entry, looked up): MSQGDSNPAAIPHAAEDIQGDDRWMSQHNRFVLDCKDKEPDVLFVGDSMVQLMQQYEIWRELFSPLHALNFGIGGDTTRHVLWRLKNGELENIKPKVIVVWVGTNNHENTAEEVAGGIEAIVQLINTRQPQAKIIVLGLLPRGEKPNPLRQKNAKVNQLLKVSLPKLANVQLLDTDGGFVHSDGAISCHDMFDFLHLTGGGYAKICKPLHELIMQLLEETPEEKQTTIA
M18AAP inhibitor: blocks P. falciparum M18 aspartyl aminopeptidase | inhibition, % at 7.35 µM | 290,000 compounds, 1.2% hits | recombinant PfM18AAP, H-Glu-NHMec fluorogenic cleavage;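 active = inhibition above the campaign mean inhibition over all tested compounds plus 3 SD, cut at about 28% in these data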;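 also: 0% = plate median of test compound wells and 100% = 2 mM ZnCl2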
PAFAH1B3 FP inh: PAFAH1B3 (human) inhibition | Q15102 | recombinant PAFAH1B3, FP-rhodamine probe, fluorescence polarization | inhibition, % at 3.39 µM | 340,000 compounds, 0.28% hits | AID 492972;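 active = inhibition above the screen-wide average of all tested compounds plus 3 SD, cut at about 25% in these data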;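 also: 0% = enzyme with DMSO only and 100% = wells lacking PAFAH1B3 protein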
Target sequence (Q15102 whole entry, looked up): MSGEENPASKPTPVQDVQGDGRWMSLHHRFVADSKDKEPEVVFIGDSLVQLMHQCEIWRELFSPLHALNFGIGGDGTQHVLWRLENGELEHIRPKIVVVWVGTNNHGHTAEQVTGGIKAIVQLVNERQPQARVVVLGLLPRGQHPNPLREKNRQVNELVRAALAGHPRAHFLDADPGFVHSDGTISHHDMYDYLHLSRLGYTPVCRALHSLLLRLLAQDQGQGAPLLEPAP
Pemphigus Ab inh: inhibitors of pemphigus antibody binding to human desmoglein-3 | DSG3-coupled beads, scFv-anti-DSG3-GFP binding, flow cytometry; active compounds read low | 310,000 compounds, 0.48% hits | binding (percent of control), % at 10 µM | P32926 | AID 588358;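 active = binding more than 3 SD below its plate's average and above zero; inconclusive = below that plate limit but binding exactly zero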;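 also: hits lower antibody fragment binding to DSG3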
pPAFAH inh: inhibitors of human plasma PAF acetylhydrolase (pPAFAH). recombinant pPAFAH, FP-rhodamine probe fluorescence polarization. Q13093. 330,000 compounds, 1.5% hits. inhibition, % at 3.39 µM;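 active = inhibition above the mean inhibition across the screen plus 3 SD, cut at about 25% in these data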;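 also: inhibitors block binding of the rhodamine activity-based probe so polarization drops; 0% = enzyme with DMSO and 100% = wells lacking pPAFAH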
PAFAH2 FP inh: inhibitors of human PAFAH2; recombinant PAFAH2, FP-rhodamine activity probe, fluorescence polarization; Q99487; inhibition, % at 3.39 µM; 340,000 compounds, 0.99% hits;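 active = inhibition above the mean over all tested compounds plus 3 SD, cut at about 30% in these data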;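 also: inhibitors block probe labeling of enzyme so polarization drops; 0% = enzyme with DMSO and 100% = wells lacking PAFAH2 protein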
PAFAH2 confirm: confirmation of human PAFAH2 inhibitors; recombinant PAFAH2, FP-rhodamine activity probe, fluorescence polarization; inhibition, % at 3.39 µM; 2,300 compounds, 65% hits; shares compounds with PAFAH2 FP inh;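 active = mean inhibition over three repeats above a set limit taken from the earlier primary screen, cut at about 30% in these data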;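 also: inhibitor blocks binding of rhodamine activity probe so polarization falls; 0% = enzyme with DMSO and 100% = wells lacking PAFAH2 protein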
An asterisk follows results filed as active; ? = inconclusive; nt = no result given.

SMILES	PAFAH1B2 inh	M18AAP inhibitor	PAFAH1B3 FP inh	Pemphigus Ab inh	pPAFAH inh	PAFAH2 FP inh	PAFAH2 confirm
Cc1nc2ccccc2n1CCC(=O)O	0	-6	8	nt	-1	0	nt
O=C(COC(=O)c1ccccc1F)Nc1cccnc1Cl	0	1	-11	106	5	35*	16
O=C(CN1c2ccccc2Sc2ccccc21)N/N=C/c1ccc(Cl)cc1Cl	-4	3	13	105	1	4	nt
COCCNC(=O)c1cc(C(=O)CC(C)C)c[nH]1	3	-4	10	107	2	5	nt
O=C(COC(=O)/C=C/c1ccccc1)NC(=O)NC1CCCCC1	0	nt	-1	142	9	35*	25
COc1cc(/C=C/C(=O)OCC(=O)N2CCCc3ccccc32)ccc1OCC#N	-3	nt	0	104	2	40*	19
Cc1ccc2sc(NC(=O)C3CC3)nc2c1C	-2	3	0	?	3	-2	nt
O=C(COC(=O)/C=C/c1cccc(Br)c1)NC1CC1	3	nt	-1	105	4	32*	24
CCN(CC)C(=O)[C@H]1C[C@H](CC(=O)NCc2ccc(OC)c(OC)c2)C(=O)N2CCc3c([nH]c4ccc(Cl)cc34)[C@]12C	1	nt	6	106	3	3	nt
O=[N+]([O-])c1ccccc1N/N=C/c1ccccc1	0	-1	9	91	0	-7	nt
C[C@@H]1CN([C@H](C)CO)C(=O)CCCn2nncc2CO[C@H]1CN(C)Cc1cccnc1	nt	nt	nt	110	nt	nt	nt
CN(C(=O)c1ccccc1C(=O)OCC(=O)Nc1cccc(Br)c1)c1ccccc1	-2	nt	-4	107	2	76*	76*
COc1ccccc1OCC(=O)NNC(=O)Nc1ccccc1	-1	nt	1	nt	-2	5	nt
COc1cccc(NC(=O)COC(=O)c2ccccc2C(=O)N(C)c2ccccc2)c1	0	nt	3	103	4	71*	69*
Nc1cc(Br)cc2c1[nH]c(=O)c1ccccc12	nt	nt	nt	101	nt	nt	nt
O=C(N/N=C/C=C/c1ccc2c(c1)OCO2)c1ccc([N+](=O)[O-])cc1	-2	-5	2	88	3	-3	nt
CC(CCc1ccccc1)NC(=O)COC(=O)c1cccc(N(C)C)c1 (configuration not stated)	1	-3	-1	100	22	58*	36*
COc1ccc(Cl)cc1C(=O)OCC(=O)NC1CCCC(C)C1C (configuration not stated)	7	nt	3	100	nt	35*	26
Cc1ccc(NC(=O)NC(=O)COC(=O)c2ccc(O)cc2O)c(C)c1	nt	nt	nt	103	nt	nt	nt
Cc1cc(C(=O)OCC(=O)NC(C)c2ccccc2)c(C)o1 (configuration not stated)	3	1	6	102	3	32*	21
CCCCN1C(=O)C(CC(=O)NCc2cccc3ccccc23)CC(C(=O)N2CCOCC2)=C1C (configuration not stated)	nt	nt	nt	100	nt	nt	nt
CC(=O)Nc1cc(C(=O)OCC(=O)c2ccc(Cl)cc2Cl)ccc1C	12	-3	9	nt	0	35*	21
O=C(c1c(F)cccc1F)N1CCN(CCOc2ccccc2)CC1	4	-1	0	107	6	-3	nt
COc1ccc2oc(C(=O)OCC(=O)NC3CCCC3)c(C)c2c1	-2	1	2	103	8	53*	40*
CSc1ccccc1NC(=O)COC(=O)c1ccccc1O	0	3	1	96	3	5	nt
SMILES	PAFAH1B2 inh	M18AAP inhibitor	PAFAH1B3 FP inh	Pemphigus Ab inh	pPAFAH inh	PAFAH2 FP inh	PAFAH2 confirm
COc1ccc(NC(=O)CCN2CCN(S(=O)(=O)c3ccc(C(C)C)cc3)CC2)cc1	0	0	12	113	1	2	nt
Cc1cccc2sc(NC(=O)C3c4ccccc4Oc4ccccc43)nc12	-24	-5	-54	104	-31	-59	nt
N#CC1(NC(=O)COC(=O)C23CC4CC(CC(O)(C4)C2)C3)CCCCC1	4	6	9	106	8	48*	45*
CC(C)NC(=O)COC(=O)c1cccc(NS(=O)(=O)/C=C/c2ccccc2)c1	4	4	-5	105	15	37*	18
Cc1ccc(S(=O)(=O)N2CCCCC2)cc1NC(=O)COC(=O)c1ccc(O)cc1	8	-2	6	97	15	60*	67*
O=C(NCCc1ccc(Cl)cc1)C1CC(=O)N(C2CCCC2)C1 (configuration not stated)	13	-10	3	106	1	104*	-4
CC1CCCC(NC(=O)COC(=O)/C=C/c2ccco2)C1C (configuration not stated)	0	nt	6	nt	8	86*	79*
CCC(C)(C)C1CCC2(CC1)NC(=O)N(CC(=O)NC(C)CCc1ccccc1)C2=O (configuration not stated)	8	nt	-3	99	nt	3	nt
CCOC(=O)N(O)c1ccc(C=Cc2ccccc2)cc1	6	nt	10	94	nt	1	nt
O=C(O)c1ccc(-n2cc(C(=O)c3ccccc3O)cn2)cc1	2	7	13	94	-3	6	nt
Cc1cccc2c(=O)oc(-c3ccccc3Cl)nc12	4	-12	5	143	8	49*	40*
Cc1cccc(C)c1-c1ccc(CN2C(CC(C)C)C(=O)N(Cc3cn(CC4CCCCC4)nn3)CCS2(=O)=O)cc1 (configuration not stated)	5	nt	-4	98	nt	4	nt
O=C(CCS(=O)(=O)c1ccc(Br)cc1)N1CCN(c2ccccc2)CC1	5	-8	4	107	5	33*	21
O=C(COC(=O)c1ccc(O)cc1)Nc1cccc(S(=O)(=O)NC2=NCCCCC2)c1	3	-11	2	98	5	39*	43*
CC(C)C(Cl)=NOC(=O)Nc1ccc(S(N)(=O)=O)cc1	8	nt	6	102	nt	47*	39*
CON(c1nc(N(C)C)nc(N(C)C)n1)S(=O)(=O)c1ccccc1Cl	1	-1	5	89	-4	-7	nt
Cc1cccc(N2NC(=O)/C(=C/c3ccc(-c4ccc(Cl)c(C(=O)O)c4)o3)C2=O)c1	17	-6	24	97	nt	32*	20
COc1ccc(C(=O)OCC(=O)Nc2ccc(Cl)cn2)cc1	3	-2	1	nt	6	56*	54*
O=C(OCC(=O)C12CC3CC(CC(C3)C1)C2)c1cccnc1Cl	9	-1	3	102	8	47*	37*
Cc1ccc(OC(C)C(=O)N2CCc3ccccc32)c([N+](=O)[O-])n1 (configuration not stated)	nt	nt	nt	102	nt	nt	nt
CCOC(=O)C(Cc1ccccc1)C(=O)NCc1ccccc1 (configuration not stated)	-2	-13	9	106	2	1	nt
